From PubChem BioAssay (NCI)
Compounds without any hit were thinned out: in the full panel of roughly 79,000, 15% have a hit. Unmarked numbers belong to inactive results. Active and inactive are the calls of the source. Rule as the data show it: active = growth inhibition above about 70%; inactive = the rest.

Columns and labels:
[1] = NCI Yeast Anticancer Drug Screen. Data for the rad50 strain (AID 155);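 also: 0% = growth of vehicle-only cultures of the same strain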; conditions: S. cerevisiae rad50 strain growth inhibition; at 50.0 µM; hits give high values
Outline: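 A DNA repair-deficient yeast mutant serves as the test organism; compound-induced growth inhibition is calculated against vehicle-treated cells.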

[2] = NCI Yeast Anticancer Drug Screen. Data for the mec2-1 strain (AID 157); conditions: S. cerevisiae mec2-1 strain, at 50.0 µM, hits give high values
Outline: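 Using mec2-1 yeast: add compound, measure growth, express inhibition versus vehicle-treated cultures.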

[3] = NCI Yeast Anticancer Drug Screen. Data for the sgs1 mgt1 strain (AID 161);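 also: 0% = growth of cultures given vehicle only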; conditions: S. cerevisiae sgs1 mgt1 strain, at 50.0 µM, hits give high values
Outline: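 This yeast growth screen uses a strain with defined DNA-repair lesions; compound-treated growth is compared with vehicle-treated growth.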

[4] = NCI Yeast Anticancer Drug Screen. Data for the cln2 rad14 strain (AID 165);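 also: 0% = growth equal to vehicle treated cultures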; conditions: S. cerevisiae cln2 rad14 strain, at 50.0 µM, hits give high values
Outline: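 Yeast strain cln2 rad14, bearing defects in cell cycle control and DNA repair, serves as the test system; values reflect growth inhibition compared with vehicle.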

[5] = NCI Yeast Anticancer Drug Screen. Data for the bub3 strain (AID 167); conditions: S. cerevisiae bub3 mutant strain, at 50.0 µM, hits give high values
Outline: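 Inhibition values come from growth of compound-treated mutant yeast normalised to vehicle-treated controls.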

[6] = NCI Yeast Anticancer Drug Screen. Data for the mlh1 rad18 strain (AID 175); conditions: S. cerevisiae mlh1 rad18 strain growth inhibition; at 50.0 µM; hits give high values
Outline: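 Steps: expose repair-defective yeast to compound; measure growth; express inhibition against vehicle-treated controls.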

| Compound | growth inhibition [1] | growth inhibition [2] | growth inhibition [3] | growth inhibition [4] | growth inhibition [5] | growth inhibition [6] |
| --- | --- | --- | --- | --- | --- | --- |
| CCn1cc(C(=O)O)c(=O)c2ccc(-c3cn[nH]c3C)nc21 | 44.5% | 34.1% | 34.6% | 4.45% | 12.2% | 29.9% |
| CC1(c2ccco2)CCC(=O)CC1=O (configuration not stated) | 4.2% | 4.25% | 4.1% | 11.2% | -12.9% | 1.1% |
| O=c1ccsc(=S)[nH]1 | -1% | -2.1% | -8.35% | 0.25% | 9.05% | -3.9% |
| S=C(S)NC1CCCCC1 | -28.9% | -18.3% | -12.2% | -44% | -13.1% | -3.75% |
| O=C1C(=O)c2ccc3c(c2-c2cc4c(cc21)OCO4)OCO3 | -5.55% | -17.1% | -14.9% | -5.55% | -27.5% | 18% |
| CC(C)(C)SC(=S)SCC(=O)c1cc2cc(Br)ccc2o1 | -19.7% | -25.6% | -11.5% | -3.25% | -16.9% | -8.5% |
| CCOC(=O)C(CN1CCN(CC(NC=O)(C(=O)OCC)C(=O)OCC)CC1)(NC=O)C(=O)OCC | -17.1% | -28.3% | -11.9% | -0.5% | 1.15% | -30.1% |
| O=C1/C(=C/c2ccc(C(=O)O)cc2)CNC/C1=C\c1ccc(C(=O)O)cc1 | -7.4% | -14.9% | -3.05% | -15.4% | 3.8% | -11.8% |
| C/C(=N/NC(N)=O)C(=O)O | -0.15% | 10.7% | 2.5% | -48.4% | -2.95% | 13.7% |
| CC(C(=O)O)/C(=C\c1ccc2c(c1)OCO2)C(=O)O (configuration not stated) | 8.15% | 11.3% | -12.9% | -7.7% | 12.9% | 16.8% |
| COc1c2c(cc3c(CCc4ccccc4)cc(=O)oc13)CCC(C)(C)O2 | -5.95% | -22.8% | -6.5% | 15.4% | -5.75% | -27.3% |
| O=C(c1ccccc1)n1c2ccccc2c2ccccc21 | 9.55% | -3.3% | 17.6% | -1% | 26.2% | 26.2% |
| COC(=O)c1c2c(cc3nc4ccccc4nc13)OCO2 | 26.4% | 9.75% | 12.8% | -1.8% | 16.9% | 21.6% |
| CN(CC(=O)c1ccc(Cl)cc1)Cc1ccccc1 | -1.45% | -8.8% | 3.4% | -25.3% | 0.9% | -3.5% |
| Cc1ccc2c(c1)P(=O)(O)c1cc(C)ccc1O2 | -45.4% | -13.2% | 23.6% | 3.2% | -9.6% | -8.55% |
| CC1(C)CC(O)CC(C)(C)N1.CC1(C)CC(O)CC(C)(C)N1.CC1(C)CC(O)CC(C)(C)N1.CC1(C)CC(O)CC(C)(C)N1.Cl.[Ti] | -2.95% | -4.45% | 12.9% | 17.8% | 26.1% | 10.5% |
| CCOC(=O)C(NC(=O)C(CCCCNP(=O)(OCC)OCC)NC(=O)C(C)NC(C)=O)C(C)C (configuration not stated) | -10.7% | -10.4% | -8.4% | -25.6% | -1.35% | 3.75% |
| COC(=O)c1cc(C(=O)OC)c(C/C(=N/NC(=O)C[N+](C)(C)C)C(=O)Nc2cccc(C(F)(F)F)c2)nc1C/C(=N/NC(=O)C[N+](C)(C)C)C(=O)Nc1cccc(C(F)(F)F)c1 | -14.5% | -1.45% | -11.6% | 17.1% | 11.4% | -2.3% |
| S=C(NCc1ccncc1)Nc1ccccc1Cl | 2.75% | -0.5% | -4.7% | 12.7% | 6.1% | 9.55% |

| Compound | growth inhibition [1] | growth inhibition [2] | growth inhibition [3] | growth inhibition [4] | growth inhibition [5] | growth inhibition [6] |
| --- | --- | --- | --- | --- | --- | --- |
| OC(CSCc1ccccc1)c1ccccc1 (configuration not stated) | -17.8% | 2.45% | -7.95% | -43% | -2.2% | 3.1% |
| Clc1cc(Cc2cc(Cl)c(Cl)c3c2OCOC3)c2c(c1Cl)COCO2 | -47.6% | -24.9% | -5% | -22.4% | -10.6% | -18.3% |
| CCN1CCCC(Nc2nc(Nc3ccc(Cl)c(Cl)c3)nc3ccc(Cl)cc23)C1 (configuration not stated) | 99.2% (active) | 99.7% (active) | 99.7% (active) | 99.5% (active) | 99.4% (active) | 99.5% (active) |
| CS(=O)(=O)OC1CCCCC1OS(C)(=O)=O (configuration not stated) | 3.15% | 8.25% | 22.2% | -1.85% | 7.55% | 9.15% |
| COC(=O)C12OCC34C(CC5C(C)=C(O)C(=O)CC5(C)C3C(O)C1O)OC(=O)C(OC(C)=O)C24 (configuration not stated) | 81.5% (active) | 69.5% | 80.5% (active) | 79.3% (active) | 79% (active) | 84.2% (active) |
| O=C(C=C(C(F)(F)F)C(F)(F)F)/C=C/c1ccccc1 | 99.5% (active) | 99.7% (active) | 99.5% (active) | 99.5% (active) | 99.3% (active) | 99.4% (active) |
| C/C(Cl)=N\OC(=O)Nc1ccc([N+](=O)[O-])cc1 | 34.2% | 80.2% (active) | 85.8% (active) | 66.8% | 87.2% (active) | 43.4% |
| CC(=O)OCC1OC(n2c(C)c(N=Nc3ccc(Cl)cc3)c(C)c(C#N)c2=S)C(OC(C)=O)C(OC(C)=O)C1OC(C)=O (configuration not stated) | 4.65% | -0.75% | 25.1% | 11.9% | 7.55% | 18.8% |
| CC(C)=CC1CCc2ccccc2N1S(=O)(=O)c1ccc(C)cc1 (configuration not stated) | 31.8% | 0.25% | -14.9% | -8.7% | -31.7% | -22.6% |
| C/C(=N\NC(=O)c1ccncc1)c1cccc(F)c1 | -57% | -20.9% | -51.2% | -48.7% | -67.8% | -38% |
| C=C/C=C1\CCOC1=O | 1.15% | -5.9% | 2.85% | -3.05% | 3.1% | -10.6% |
| C=CC(=O)OCCCCCCCCCC | 47.8% | 5.6% | 28.8% | -0.7% | 13.8% | 42.1% |
| Cc1ccc(S(=O)(=O)Oc2ccc(-c3ccc([N+](=O)[O-])cc3)cc2)cc1 | 1.5% | 19.2% | 15.4% | -6.9% | -1.8% | 7.05% |
| CCCCOC(=O)C(C)OC(=O)OC (configuration not stated) | -21.1% | -13% | -2.25% | -28.8% | -15.7% | 8% |
| Cc1onc(-c2ccccc2)c1C(=O)N1CCCN2C(=O)c3ccccc3C21 (configuration not stated) | -0.3% | -11.1% | 15.8% | 2% | 22.3% | 15.8% |
| COc1cc(/C=N/NC(N)=O)cc(OC)c1O | -0.6% | -11.8% | -34.4% | -14.6% | 33.3% | -4.75% |
| CC(=O)OCC1OC(n2c3c(c(-c4ccc(Cl)cc4)c(C#N)c2=S)C(=O)CC(C)(C)C3)C(OC(C)=O)C(OC(C)=O)C1OC(C)=O (configuration not stated) | 16.1% | -10.9% | 12.6% | -5.25% | 23.4% | -37.5% |
| CC(C)C(C)NC(=O)C(C)(C)C(C)(C)C (configuration not stated) | -4.85% | -6.35% | 10.6% | -11.2% | -0.7% | -5.55% |
